Test results from PubChem BioAssay (NCI).
Several values for one entry are separate records, joined by “and”; a condition that tells them apart may be missing. Equal values may be shown once. The panel holds about 83,000 compounds, 20% with a hit somewhere; the sample as a whole holds those more often.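 Method: cells in 96-well plates; compound added at one concentration; 48 h incubation; percent growth measured; values under 10 scored active.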 Activity calls are given as the source filed them.

System: MCF7 breast
Test: NCI-60 one-dose screen, 48 h (100 = growth as untreated, 0 = no growth, -100 = all killed)
Conditions: 10 µM
Protocol: Growth inhibition of the MCF7 human tumor cell line is measured as a screen for anti-cancer activity. Cells are grown in 96 well plates and exposed to the test compound for 48 hours. Compounds are tested at a single concentration, which is 10^-5 M for most compounds. The reported endpoint is percent growth (GI% or GIPRCNT), where numbers from 0 - 100% represent growth inhibition, and numbers from -100% - 0 represent cell death. For example, a value of 40 represents 60% growth inhibition. A value of 0 means no net growth occurred over the course of the experiment. A value of -40 indicates 40% of cells at the beginning of the experiment died by the end of the experiment. A value of -100 means all cells are dead at the end of the experiment.
NCI-60 Human Tumor Cell Lines Screen was performed using the standard one-dose NCI protocol, which is described in more detail at https://dtp.cancer.gov/discovery_development/nci-60/default.htm.
Compounds with GIPRCNT values below 10 were considered active. Activity score was based on GIPRCNT using the following formula: […]
Score is 0 for GIPRCNT values of 100 or above, 50 for GIPRCNT values of 0, and 100 for GIPRCNT values of -100.

SMILES	growth
COc1cc2c(c(OC)c1OC)-c1ccc(O)c(=O)cc1[C@@H](NC(C)=O)CC2	7.81% (active)

Same assay, conditions: 10 µM unless noted

SMILES	growth
COc1cc(/C=C\[N+](=O)[O-])ccc1O	9.85% (active) and 23.9% (inactive)
COC12c3c(C)cc(O)c4c(=O)occ(c34)C(=O)C1C13COC(=O)c4c(O)cc(C)c(c41)C(=O)C2C3OC(C)=O (stereo not given)	89.5% (inactive)
C[C@H]1CC[C@@]2(NC1)O[C@H]1C[C@H]3[C@@H]4CC[C@H]5C[C@@H](O)CC[C@]5(C)[C@H]4CC[C@]3(C)[C@H]1[C@@H]2C	29.5% [100 µM] (inactive) and 25.5% [100 µM] (inactive)
COC(C(=O)C(O)C(C)O)C1Cc2cc3cc(OC4CC(OC(C)=O)C(OC5CC(O)C(OC)C(C)O5)C(C)O4)cc(O)c3c(O)c2C(=O)C1OC1CC(OC2CC(OC3CC(C)(O)C(OC(=O)C(C)C)C(C)O3)C(O)C(C)O2)C(O)C(C)O1 (stereo not given)	1.47% (active)
[Cl][Sn]([c]1ccccc1)([c]1ccccc1)[c]1ccccc1	-81.1% (active)
CN(CCCl)c1ccc(/C=C/C2=[N+](C)c3ccccc3C2(C)C)cc1	14.9% (inactive)
CCOP(=O)(OCC)/C(C#N)=C/c1ccc(Br)cc1	92% (inactive)
O=[N+]([O-])/C=C/c1ccc(Cl)cc1[N+](=O)[O-]	-69.2% (active)
COc1ccc(/C=C\[N+](=O)[O-])cc1OC	12.6% (inactive) and 16.4% (inactive)
O=C(CCl)Nc1ccc(Cl)cc1	16.9% (inactive)
COc1cc([C@@H]2c3cc4c(c(O)c3C[C@H]3COC(=O)[C@@H]32)OCO4)cc(OC)c1OC	8.86% (active)
COc1cc([N+](=O)[O-])c2ncccc2c1[N+](=O)[O-]	23.3% (inactive)
CC[C@@H](C)[C@@H]1NC(=O)C(NC(=O)C(CC(C)C)N(C)C(=O)C2CCCN2C(=O)C(C)O)C(C)OC(=O)C(Cc2ccc(OC)cc2)N(C)C(=O)C2CCCN2C(=O)C(CC(C)C)NC(=O)C(C)C(=O)C(C(C)C)OC(=O)C[C@H]1O (stereo not given in full)	-27.7% (active)
O=[N+]([O-])/C=C/c1ccc([N+](=O)[O-])cc1	-14.5% (active) and 23.1% (inactive)
[Cl][Hg][c]1ccc2ccccc2c1	-61.5% (active)
CCOC(=O)c1[nH]cnc1/N=N/N(C)N	69.3% [100 µM] (inactive) and -85.5% [100 µM] (active)
CCCCCCCC[N+]12CN3CN(CN(C3)C1)C2	91.4% (inactive)
ClCc1ccc2ccccc2n1	103% (inactive)
S=C=NCCc1ccccc1	20.3% (inactive)

SMILES	growth
Cc1cc(C)c(C[N+](C)(C)C)c(C)c1C	-10.7% (active)
O=C1C=Cc2ccccc2C1=O	66.1% (inactive)
COC1CC2C=C(C)/C=C/C=C/C(=O)NC(c3ccccc3)C/C=C/CCC(O)CC(=O)C2=C1O (stereo not given)	-68.8% (active)
CC(Cc1ccc2c(c1)OCO2)NN (stereo not given)	91.2% (inactive)
CC(C)C1(NC(=O)C2CC3c4cccc5[nH]cc(c45)CC3N(C)C2)OC2(O)C3CCCN3C(=O)C(Cc3ccccc3)N2C1=O (stereo not given)	95.8% (inactive)
O=C1CCC(=O)N1SC(Cl)(Cl)Cl	97.2% (inactive)
NC(Cc1ccccc1)c1ccccc1 (stereo not given)	97.5% (inactive) and 97% (inactive)
COC12C(COC(N)=O)C3=C(C(=O)C(C)=C(N)C3=O)N1CC1C2N1C (stereo not given)	27.5% (inactive)
COc1ccccc1/C=C/[N+](=O)[O-]	28.8% (inactive)
[Cl][Hg][c]1ccc(Cl)s1	-37.1% (active)
O=c1[nH]c2ccccc2n1C1CCN(CCCC(c2ccc(F)cc2)c2ccc(F)cc2)CC1	65% (inactive) and 6.06% (active)
NNc1ccccc1	86.8% (inactive)
C[C@@H]1C[C@@H]([C@H](O)CC2CC(=O)NC(=O)C2)C(=O)[C@@H](C)C1	9.88% (active)
CC(=O)[O][Hg][c]1c(C)c(C)cc(C)c1C	-6.63% (active)
C#CC1(O)CCC(C(C)(C)C)CC1 (stereo not given)	99% (inactive)
C[CH2][Hg][S]c1ccccc1C(=O)O	-95.9% (active)
N#CCc1ccccc1	97.7% (inactive)
COc1ccc2c(ccc3oc([N+](=O)[O-])cc32)c1	6.64% (active)
COc1cc2c3cc1Oc1c(OC)c(OC)cc4c1C(Cc1ccc(cc1)Oc1cc(ccc1O)CC3N(C)CC2)N(C)CC4 (stereo not given)	33.8% [100 µM] (inactive) and -96.4% [100 µM] (active)

Same assay, conditions: 100 µM

SMILES	growth
COc1cc2c(c(OC)c1OC)-c1ccc(O)c(=O)cc1[C@@H](NC(C)=O)CC2	-47.9% (active)
